S1P2 ag: activates the human S1P2 receptor | O95136 | S1P2-expressing cell line, agonist reporter read-out | activation, % at 4.5 µM | 97,000 tested, 0.46% active | AID 729; in the data active = activation above about 16%
Target sequence (O95136 whole entry, looked up): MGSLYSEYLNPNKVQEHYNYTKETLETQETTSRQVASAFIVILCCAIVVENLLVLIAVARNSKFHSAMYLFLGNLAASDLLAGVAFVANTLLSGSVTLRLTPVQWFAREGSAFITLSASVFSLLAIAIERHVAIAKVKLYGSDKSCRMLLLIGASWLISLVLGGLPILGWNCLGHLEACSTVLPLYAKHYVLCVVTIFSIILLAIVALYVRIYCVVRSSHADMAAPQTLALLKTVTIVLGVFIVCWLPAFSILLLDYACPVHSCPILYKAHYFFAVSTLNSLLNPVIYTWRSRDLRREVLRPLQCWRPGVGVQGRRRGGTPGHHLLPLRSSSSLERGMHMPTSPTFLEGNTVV
GALR2 antag: antagonists of human galanin receptor 2 (GALR2) | O43603 | GALR2-expressing cells, antagonist mode | inhibition, % at 4 µM | 140,000 tested, 0.39% active | AID 828; in the data active = inhibition above about 27%;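 also: cells stimulated with galanin 1-16 at roughly its EC80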
GALR2 agonist: GALR2 (human) receptor agonism; activation, % (concentration not given with the values); 140,000 tested, 0.48% active; O43603; GALR2-expressing cells, agonist activation read-out; in the data active = activation above about 5%, passing the limit was not always enough
PostGolgi yeast: growth inhibition of a yeast mutant, post-Golgi transport screen; 98,000 tested, 0.9% active; post-Golgi transport phenotypic cell assay; inhibition, % at 10 µM; AID 739;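 also: yeast cells grown in 1536-well plates; yeast grown about 18 h at 30C before absorbance read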
S1P2 blocker: blocks the human S1P2 receptor; O95136; cell-based S1P2 antagonist assay, inhibition at 5 uM; inhibition, % at 5 µM; 97,000 tested, 0.21% active; AID 736; in the data active = inhibition above about 45%;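 also: CRE beta-lactamase reporter cells expressing human S1P2 stimulated with S1P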
PostGolgi ctrl: growth of the yeast control strain, post-Golgi counter-screen. 98,000 tested, 5% active. efflux-deficient yeast background strain, growth absorbance A615, 16 h. inhibition, % at 10 µM
Each line names hits and unclear results; the compound was inactive in the other large screens; ! = repeats disagree. The full list was thinned out, with hits kept by preference. Rule as the data show it, unless noted: active = inhibition above about 30%; inactive = the rest.

O=S(=O)(NCC(c1cccnc1)N1CCN(c2ccccc2)CC1)c1cccs1 (configuration not stated)	PostGolgi yeast 88, PostGolgi ctrl 55
O=C(Nc1ccncc1)c1cccc(F)c1	PostGolgi ctrl 32
CCOc1ccc(-c2nc(-c3ccncc3)no2)cc1OCC	none
CC(C)(C)c1cc(Br)ccc1OCC(=O)Nc1ncn[nH]1	PostGolgi ctrl 30
O=C(CSc1cn(Cc2ccccc2)c2ccccc12)N1CCOCC1	none
O=C1c2[nH]nc(-c3ccccc3O)c2C(c2ccccc2)N1Cc1ccco1 (configuration not stated)	PostGolgi ctrl 38
CCc1ccc2[nH]c(=O)c(CN(Cc3ccccc3)C(=O)Nc3ccccc3OC)cc2c1	PostGolgi ctrl 71
NC(=O)c1ccsc1NC(=O)c1ccc(S(=O)(=O)N2CCCCC2)cc1	PostGolgi ctrl 51
Cc1ccc(N(C(=O)Cn2nnc(-c3ccccc3)n2)C(C(=O)NC2CCCCC2)c2ccccn2)cc1C (configuration not stated)	none (no result: S1P2 ag, PostGolgi yeast, S1P2 blocker, PostGolgi ctrl)
CCOc1cc(-c2c(C#N)c(N)nc3c2CCCC3C)ccc1O (configuration not stated)	PostGolgi ctrl 38
O=C(CSc1nncn1-c1ccccc1)NCc1cccs1	GALR2 agonist 12
Cc1ccccc1N(CC(=O)NC1CCCC1)C(=O)c1oc(C(C)(C)C)cc1C	none
O=C(CCN1C(=O)c2ccccc2C1=O)N1CCC(c2ccccc2)C1 (configuration not stated)	PostGolgi ctrl 31.9
COc1ccccc1NC(=O)N(Cc1ccco1)Cc1cc2cc(C)cc(C)c2[nH]c1=O	PostGolgi ctrl 67
CCOC(=O)c1ccc(NC(=O)c2cn(CCC#N)nc2-c2ccc3c(c2)OCCO3)cc1	none (no result: S1P2 ag, PostGolgi yeast, S1P2 blocker, PostGolgi ctrl)
COc1ccc(CN2C(=O)c3ccccc3C2=O)cc1C(=O)Nc1ccc(C)cc1C	none (no result: S1P2 ag, PostGolgi yeast, S1P2 blocker, PostGolgi ctrl)
Cc1cc(NS(=O)(=O)c2ccc(NC(=S)NC(=O)c3ccc(C(C)(C)C)cc3)cc2)no1	none (no result: S1P2 ag, PostGolgi yeast, S1P2 blocker, PostGolgi ctrl)
Cn1c(=O)c2c(SCc3cccnc3)nc(C3CC3)nc2n(C)c1=O	none
O=C(Nc1nnc(-c2cccs2)o1)c1cccc(C(F)(F)F)c1	PostGolgi yeast 73, PostGolgi ctrl 36
CCOC(=O)c1cnc(-n2nc(C)cc2C)nc1NCCO	none
Cc1ccc2nc(C(F)(F)F)c(C#N)c(N)c2c1	PostGolgi ctrl 36 (no result: S1P2 ag, S1P2 blocker)
CN(C(=O)COC(=O)CCc1c[nH]c2ccccc12)C(c1ccccc1)c1ccccc1	none (no result: S1P2 ag, PostGolgi yeast, S1P2 blocker, PostGolgi ctrl)
Cc1c(C(=O)N2CCc3ccccc32)cnn1C	none (no result: S1P2 ag, PostGolgi yeast, S1P2 blocker, PostGolgi ctrl)
CCCOc1ccc(/C=C/C(=O)Nc2ccc([N+](=O)[O-])cc2)cc1	PostGolgi ctrl 95
O=C(COC(=O)C1CCN(S(=O)(=O)c2ccc3c(c2)OCCO3)CC1)Nc1ccc(C(F)(F)F)cc1	none (no result: S1P2 ag, PostGolgi yeast, S1P2 blocker, PostGolgi ctrl)
COc1ccc2c(c1)C(=NO)c1cc(OC)ccc1-2	PostGolgi ctrl 46.4 (no result: S1P2 ag, S1P2 blocker)
Cc1ccc2c(c1)c1c3n2CC(=C2C(=O)OC(C)(C)OC2=O)NC3CCC1 (configuration not stated)	PostGolgi ctrl 51.0
CCOc1cccc(OCCCCn2ccnc2)c1	S1P2 ag 82.8
CC(=O)c1cccc(NC(=O)COc2cc3oc(=O)c(CC(C)O)c(C)c3cc2Cl)c1 (configuration not stated)	none (no result: S1P2 ag, PostGolgi yeast, S1P2 blocker, PostGolgi ctrl)
Cc1ccc(O)c(-c2cc(-c3ccccc3F)[nH]n2)c1	PostGolgi ctrl 66.6
CCOC(=O)c1ccc(NC(=O)c2ccccc2[N+](=O)[O-])cc1	none (no result: S1P2 ag, PostGolgi yeast, S1P2 blocker, PostGolgi ctrl)
CCn1c2ccccc2c2cc(/C=N/n3cn[nH]c3=S)ccc21	PostGolgi ctrl 43
Cc1sc2ncnc(NCc3ccco3)c2c1C	none
CC(NC(=O)/C(=C/c1cccc([N+](=O)[O-])c1)NC(=O)c1ccco1)C(=O)O (configuration not stated)	none (no result: S1P2 ag, PostGolgi yeast, S1P2 blocker, PostGolgi ctrl)
CC1CC(C)CN(S(=O)(=O)c2ccc(C(=O)Nc3sccc3C(N)=O)cc2)C1 (configuration not stated)	none
Cc1ccc(S(=O)(=O)N2CCCC2)cc1S(=O)(=O)N1CCCC1	none
COc1ccc(CNC(=O)C2CCCN(S(=O)(=O)c3cc(C)ccc3OC)C2)cc1 (configuration not stated)	PostGolgi ctrl 40.0
COCCn1c(SCC(=O)Nc2cc(C)cc(C)c2)nnc1C(C)C	PostGolgi ctrl 30
CSc1nsc(SCC(=O)Nc2ccc(Br)cn2)n1	PostGolgi ctrl 38
O=C1OCCN1C(=O)[C@H]1[C@H](c2ccc(F)cc2)C(c2ccc(F)cc2)=NN1c1ccc(Br)cc1	GALR2 agonist 6.7 (no result: S1P2 ag, PostGolgi yeast, S1P2 blocker, PostGolgi ctrl)
NS(=O)(=O)c1ccc(NCc2cc(Cl)ccc2OCc2ccc(F)cc2)cc1	none (no result: S1P2 ag, PostGolgi yeast, S1P2 blocker, PostGolgi ctrl)
O=C(NCC(c1cccnc1)N1CCN(c2ccc(F)cc2)CC1)OCc1ccccc1 (configuration not stated)	PostGolgi yeast 59
CC1CC(C)CN(S(=O)(=O)c2ccc(C(=O)Nc3nnc(-c4cccs4)o3)cc2)C1 (configuration not stated)	none
COc1ccc(NC(=O)CSc2nnc(-c3ccccc3)n2N)cc1	none
O=C(Cn1c(=O)oc2cc(S(=O)(=O)N3CCCCCC3)ccc21)NC1CCCCCCC1	none
CCCCCn1c(SCc2ccncc2)nc2cc(C(=O)NCc3ccco3)ccc2c1=O	PostGolgi ctrl 43
Cc1ccc(C(=O)NNC(=O)CCN2C(=O)C3CCCCC3C2=O)cc1 (configuration not stated)	none (no result: S1P2 ag, PostGolgi yeast, S1P2 blocker, PostGolgi ctrl)
O=C(NC1CCCC1)C(c1ccsc1)N(C(=O)Cc1cccs1)c1ccccc1 (configuration not stated)	none
O=C1CC(c2cccc(Br)c2)c2cc3c(cc2N1)CCC3 (configuration not stated)	PostGolgi ctrl 90
O=C(Nc1cccc2ccccc12)c1nn(C23CC4CC(CC(C4)C2)C3)cc1[N+](=O)[O-]	PostGolgi yeast 47, PostGolgi ctrl 85
O=C(N/N=C/c1cccs1)/C(=C/c1ccccc1)NC(=O)c1ccccc1	none (no result: S1P2 ag, PostGolgi yeast, S1P2 blocker, PostGolgi ctrl)
Cc1ccc(S(=O)(=O)NC(C)C(c2cccs2)N2CCN(C)CC2)cc1 (configuration not stated)	none (no result: PostGolgi yeast, PostGolgi ctrl)
Cc1ccc(-n2nc3ccc(NC(=O)/C=C/c4ccco4)cc3n2)cc1	none (no result: S1P2 ag, PostGolgi yeast, S1P2 blocker, PostGolgi ctrl)
CCN(CC)C(=O)CSc1nc2c(sc(=S)n2-c2ccccc2)c(=O)n1Cc1ccco1	none
CCN1CCN(C(=O)Nc2cccc(C(F)(F)F)c2)CC1	PostGolgi ctrl 31.2
O=S(=O)(c1cccc(-c2nc3ccccc3s2)c1)N1CCOCC1	PostGolgi ctrl 30
C=CCn1c(SC(C)C(=O)NCCC2=CCCCC2)nc2ccccc2c1=O (configuration not stated)	PostGolgi ctrl 32
CCOC(=O)c1c(NC(=O)Cc2cccs2)sc2c1CCCC2	PostGolgi ctrl 37
Cc1cc2cc(C)c3nnc(SCC(=O)N4CCc5ccccc54)n3c2cc1C	none
CC(=C\c1ccco1)/C=C(\C#N)C(=O)NCCc1c[nH]c2ccccc12	none (no result: S1P2 ag, PostGolgi yeast, S1P2 blocker, PostGolgi ctrl)
Cc1ccc(CNc2ncccc2-c2nc3cc(Cl)ccc3o2)cc1	none
CCCCn1c(SCC(=O)NCc2ccco2)nc2ccccc2c1=O	none
Clc1ccc(-n2ncc3c(NCc4ccccn4)ncnc32)cc1	PostGolgi ctrl 32
O=C(CC(=O)c1ccccc1O)c1cccc(F)c1	PostGolgi ctrl 38
COc1ccc(-c2cc(-c3cc(F)ccc3O)[nH]n2)cc1OC	PostGolgi ctrl 30.2

Compound activity from PubChem BioAssay.
